Experimental data as given in PubChem BioAssay AID504375 (National Center for Advancing Translational Sciences (NCATS), 2011).
Out of some 1,600 compounds screened, about 25 (2%) were called active. Not shown: some 7% with an inconclusive outcome. Calls come from the whole dose curve; as a rule, active = well fitted inhibition curve with a large enough effect; inconclusive = small, poorly fitted or top-dose-only effect, or effect the other way; inactive = no such curve, though single readings can be large or run the other way. Many of the other results were omitted from the sample, so actives are more common in it than they were.

Each compound was assayed against Runt-related transcription factor 1 (Homo sapiens) + Core-binding factor subunit beta (Homo sapiens) (UniProt Q01196+Q13951) (assay: qHTS Assay for Compounds Blocking the Interaction Between CBF-beta and RUNX1 for the Treatment of Acute Myeloid Leukemia: Hit Validation with Orthogonal Assay). Conditions: CBFbeta-RUNX1 binding orthogonal assay, biochemical; series mostly up to 41 µM; activity change, negative = inhibition: at the top concentration.
Sequence of Runt-related transcription factor 1 (Homo sapiens) + Core-binding factor subunit beta (Homo sapiens) (Q01196 whole entry, looked up): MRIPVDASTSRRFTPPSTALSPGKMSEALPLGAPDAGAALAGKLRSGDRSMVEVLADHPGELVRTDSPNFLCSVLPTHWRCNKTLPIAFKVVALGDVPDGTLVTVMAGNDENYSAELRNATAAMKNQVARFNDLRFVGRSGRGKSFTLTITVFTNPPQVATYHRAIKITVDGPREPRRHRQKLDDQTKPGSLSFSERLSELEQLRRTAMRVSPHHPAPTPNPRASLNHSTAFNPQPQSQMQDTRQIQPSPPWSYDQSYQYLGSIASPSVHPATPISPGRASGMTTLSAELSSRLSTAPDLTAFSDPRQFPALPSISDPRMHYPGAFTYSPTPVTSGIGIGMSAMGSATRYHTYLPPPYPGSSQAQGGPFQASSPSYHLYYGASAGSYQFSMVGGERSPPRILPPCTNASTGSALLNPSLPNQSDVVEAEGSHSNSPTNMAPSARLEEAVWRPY
Sequence of Runt-related transcription factor 1 (Homo sapiens) + Core-binding factor subunit beta (Homo sapiens) (Q13951 whole entry, looked up): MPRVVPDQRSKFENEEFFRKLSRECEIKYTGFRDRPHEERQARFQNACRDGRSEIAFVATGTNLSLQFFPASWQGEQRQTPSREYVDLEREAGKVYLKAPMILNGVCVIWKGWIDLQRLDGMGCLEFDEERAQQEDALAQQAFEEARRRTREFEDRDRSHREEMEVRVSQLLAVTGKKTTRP
Source text: NIH Chemical Genomics Center [NCGC]
NIH Molecular Libraries Probe Production centers Network [MLPCN]
Assay Submitter (PI): Paul Liu
Core Binding Factor (CBF) abnormalities are associated with 20-25% of all acute myeloid leukemias (AML), of which 5-10% are further sub classified as acute myelomonocytic leukemia with eosinophilia, also known as M4Eo in the FAB classification scheme. This subtype of leukemia is usually associated with chromosome 16 inversion (p13:q22). Chromosome 16 inversion results in formation of the fusion oncogene CBFB-MYH11, which encodes the fusion protein CBF-beta-SMMHC.
It has been hypothesized that the interference of CBF-beta and RUNX1 binding could have therapeutic implications for patients with CBF mediated leukemias. We developed a CBF-beta and RUNX1 binding assay in AlphaScreenTM format and optimized it for high throughput screening to search for inhibitors. The goal of this project is to screen MLPCN's compound collection (MLSMR) for identifying the inhibitors of the interaction between CBF-beta and RUNX1 proteins as research probes. If these probes work well in the animal models, the ultimate goal of this project is to development a new drug treatment for this disease.
This assay can not be used to assess how apparent inhibitors interfere with protein binding, and whether inhibitors specifically bind to either protein. Disruption of this protein-protein interaction, through any mechanism, is the intended target activity.
The present data set was run to confirm the activity of hits from the primary screen using an orthogonal assay technology for measuring protein-protein interaction disruption.
A TR-FRET (time resolved fluorescence resonance energy transfer) assay was performed using the same assay buffer, protein concentrations and incubation times as described previously in the AlphaScreen assay, except that terbium (Tb+) labeled anti-his-antibody and XL665 linked streptavidin were used to capture the binding signal. The Tb+ labeled anti-his-antibody captures His(6)-CBF and XL665 linked streptavidin binds to biotin-RUNX1. The binding of RUNX1 to CBFbrings Tb+ and XL665 to proximity resulting in a TR-FRET signal. Briefly, in a white 384-well plate, 10 µl/well of mixture of biotin-RUNX1 and His(6)-CBFwere incubated with 10 µl/well buffer (positive control) or 10 µl/well compounds (negative control) for 20 min followed by an addition of 10 µl/well of Tb+ labeled anti-his(6)-antibody and XL665 linked streptavidin. After 90 min of incubation in the dark, the assay plate was measured in the Envision plate reader using TR-FRET detection mode. For the 1536-well plate format, 3 µl/well mixture of biotin-RUNX1 and His(6)-CBF (30 nM per protein) was incubated with 23 nl/well compound (dissolved in 100% DMSO) or the equivalent DMSO concentration (positive control) for 30 min followed by the addition of 1 µl/well of 0.44 ng Tb+ labeled anti-his(6)-antibody and 5 nM streptavodin-XL665. After 90 min of incubation, the assay plate was measured in the Envision plate reader.
The TR-FRET assay for detecting interaction between HIV-I Tat and […] was similarly performed with the recombinant full-length HIV-I Tat CLADE B and HIV-I Tat Biotin conjugated proteins supplied by Diatheva (Fano, Italy). Briefly, the His-CBF and Biotin-RUNX1 complex at a working concentration of 83.3 nM per protein were pre-incubated in assay buffer for 10 minutes on ice. Then HIV-I Tat or unlabeled CBF were added to reach final concentrations (Supplementary Figure 4b) and incubated for 5 minutes. Finally anti-His antibody and streptavidin-XL665 at a final concentration of 2.2 ng and 5 nM, respectively, were added to the plate, which was incubated for 1 hr prior to reading on the PerkinElmer Envision plate reader.
Keywords: MLSMR, MLPCN, NIH Roadmap, qHTS, NCGC, Core binding factor, CBF, CBF-beta, Acute myeloid leukemia
% is set by controls: 0 for no effect and ±100 for the full control effect; potency is the fitted concentration of half-maximal effect.

SMILES | activity change, negative = inhibition | Potency
CN(C)c1ccc(NC(=O)Nc2csc3ccccc23)cc1 | -4.5% (inactive) | –
Cc1ccc(NC(=S)Nc2ccccn2)cc1C | 17.3% (inactive) | –
Cn1ncc2c(c(SCc3ccc(Cl)cc3Cl)nn2C)c1=O | 16.1% (inactive) | –
O=C(O)c1cc(O)c2c(c1)[C@H]([C@H]1c3cc(C(=O)O)cc(O)c3C(=O)c3c(O[C@@H]4OC(CO)C(O)C(O)C4O)cccc31)c1cccc(O[C@@H]3OC(CO)C(O)C(O)C3O)c1C2=O (stereo partly drawn) | – | 2.51 µM (active)
CN(C)c1cc(-c2ccc(Cl)cc2Cl)oc(=O)c1Cl | 32.5% (inactive) | –
Cn1nc2c3ccccc3n(Cc3ccc(F)cc3)c2nc1=S | 12% (inactive) | –
COc1ccc2nc(-c3ccc(Cl)cc3)cc(C(=O)O)c2c1 | 34.7% (inactive) | –
O=[N+]([O-])c1cc(Cl)cc(/C=N/NC(=S)Nc2ccc(S(=O)(=O)N3CCOCC3)cc2)c1O | 36.7% (inactive) | –
CC(C)(C)c1ccc(C(=O)Nc2ccc(S(N)(=O)=O)cc2)cc1 | -14.1% (inactive) | –
CC(C)(C)OC(=O)N1CCCN(C(=O)Nc2ccc(C(F)(F)F)cc2)CC1 | 9.91% (inactive) | –
O=C(/C=C/c1cn(CC(O)CN2CCOCC2)c2ccccc12)c1cccs1 (stereo not drawn) | 4.2% (inactive) | –
O=C(O)C1CCc2sc3[nH]c(=S)n(-c4ccccc4)c(=O)c3c21 (stereo not drawn) | 12.3% (inactive) | –
Cn1nc(-c2ccccc2)cc1NS(=O)(=O)c1ccccc1 | 14.9% (inactive) | –
c1ccc2oc(-c3ccn[nH]3)cc2c1 | 13% (inactive) | –
COCc1cc(=O)n2[nH]c(C(C)(C)C)cc2n1 | -2.01% (inactive) | –
CN(C)c1cc(-c2ccc([N+](=O)[O-])cc2)oc(=O)c1Cl | 7.12% (inactive) | –
C(=C\c1nccc2c1[nH]c1ccccc12)/c1ccccc1 | 10.1% (inactive) | –
Oc1ccccc1/C=N/Nc1nn[nH]n1 | 6.96% (inactive) | –
COc1cc(NCc2ccccc2O)c2ncccc2c1 | 9.87% (inactive) | –
CC(C)c1nc2oc3c(N(C)CCO)ncnc3c2c2c1CCC2 | -6.9% (inactive) | –

SMILES | activity change, negative = inhibition | Potency
CSc1cccc(NC(=O)Nc2ccccc2C(N)=O)c1 | 3.24% (inactive) | –
CCN(CC)S(=O)(=O)c1cccc(NC2=NCCCCC2)c1 | -3.88% (inactive) | –
CCCSc1nnc(NC(=O)Nc2ccc(C)cc2)s1 | -0.563% (inactive) | –
CC(C)(C)OC(=O)N1CCCN(C(=O)Nc2cccc(Cl)c2)CC1 | -9.47% (inactive) | –
CCOC(=O)COc1nc2c(c(-c3ccco3)c1C#N)CCc1ccccc1-2 | 0.967% (inactive) | –
O=C(O)C1Nc2c(O)cc(Cl)c([N+](=O)[O-])c2C2C=CCC12 (stereo not drawn) | -29.8% (inactive) | –
Cc1cc(C)c2c(N)c(-c3nnc(SCc4ccc(Cl)cc4)n3C)sc2n1 | -7.93% (inactive) | –
Cc1onc(-c2ccccc2)c1C(=O)NC(=S)NNC(=O)c1ccco1 | -16.1% (inactive) | –
N[C@H](Cc1ccc(O)c(O)c1)C(=O)O | – | 7.08 µM (active)
COc1ccccc1OCc1ccc(C(=O)NN)o1 | 0.502% (inactive) | –
Cc1nn(-c2ccccc2)nc1C(=O)NNC(=O)c1cccc2ccccc12 | 22.3% (inactive) | –
O=c1c(O)cccc2cc(O)c(O)c(O)c12 | – | 1.26 µM (active)
CCCSc1cc(Cl)nc(N)n1 | -0.0734% (inactive) | –
COc1ccc(/C=N/NC(=O)c2ccc(Br)cc2)cc1CN1CCOCC1 | 15.4% (inactive) | –
CCNC(=S)Nc1ccc(NC(=O)c2ccccc2O)cc1 | 16.3% (inactive) | –
COc1ccccc1C1CCN(C(=O)c2cccs2)CC1 | 1.7% (inactive) | –
Cc1ccc(OCC(=O)N(Cc2ccc(N(C)C)cc2)C2CCS(=O)(=O)C2)cc1C (stereo not drawn) | 10.2% (inactive) | –
COc1cscc1C(=O)O | 0.991% (inactive) | –
COc1ccc(NC(=O)Nc2nc3ccccc3s2)cc1 | -7.1% (inactive) | –
Cc1nc2c(c(=O)c3ccccc3n2C)c(=O)n1-c1ccccc1 | 1.95% (inactive) | –

SMILES | activity change, negative = inhibition | Potency
Fc1c(CSC(=S)N2CCOCC2)cccc1CSC(=S)N1CCOCC1 | 8.61% (inactive) | –
Cc1nn(Cc2ccccc2)c(C)c1/C=N/NC(=O)c1ccncc1 | 2.97% (inactive) | –
CCC(C)NC(=O)CC(C)C (stereo not drawn) | 0.673% (inactive) | –
COC(=O)c1ccccc1N=Nc1c(C)noc1C | 12.7% (inactive) | –
Cc1nc([N+](=O)[O-])cn1CC(O)c1ccccc1 (stereo not drawn) | 20.8% (inactive) | –
COc1ccccc1/C=C/C=N/n1c(-c2ccccn2)n[nH]c1=S | 11.2% (inactive) | –
Cn1cccc1/C=C1\SC(=S)N(NC(=O)c2ccc(F)cc2)C1=O | 33.1% (inactive) | –
CCN(CC)c1ccc(/C=N/N2CCN(Cc3ccccc3Cl)CC2)c(O)c1 | 3.34% (inactive) | –
CC(=O)c1sccc1NC(=O)c1ccccc1C(=O)O | 3.8% (inactive) | –
COc1ccc(C(=O)COc2ccc(C)cc2NC(C)=O)cc1 | 1.31% (inactive) | –
Clc1nc(Cl)nc(-c2cn(-c3ccccc3)c3ccccc23)n1 | -21.3% (inactive) | –
S=c1[nH]nc([C@@H]2C[C@H]2c2ccccc2)n1-c1ccccc1Cl | -7.38% (inactive) | –
Cc1cc(C)c(OCC(=O)N(Cc2ccc(N(C)C)cc2)C2CCS(=O)(=O)C2)c(C)c1 (stereo not drawn) | 1.38% (inactive) | –
O=S(=O)(c1ccc(F)cc1F)N1CCCN(c2ccc(C(F)(F)F)cn2)CC1 | 5.71% (inactive) | –
O=C1NCCc2c1[nH]c1ccccc21 | -12% (inactive) | –
COc1ccc(C(=O)CN2CCN(c3cc(C)nc4ccccc34)CC2)cc1 | -6.56% (inactive) | –
O=C(NNC(=S)Nc1ccccc1C(F)(F)F)C1CC1 | 1.1% (inactive) | –
S=c1[nH]nc(-c2cccs2)n1C1CCCCC1 | -14.4% (inactive) | –
